# Experiments:
# [1] = target: Fibroblast growth factor receptor 4 (Homo sapiens) (UniProt P22455); details: at 1 µM;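 also: reported figure is the averaged percent inhibition of FGFR4, from the GSK PKIS kinase screening panel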
# [2] = target: Tyrosine-protein kinase Fgr (Homo sapiens) (UniProt P09769); details: at 0.1 µM
# [3] = target: Tyrosine-protein kinase Fgr (Homo sapiens) (UniProt P09769); details: at 1 µM
# [4] = target: Vascular endothelial growth factor receptor 1 (Homo sapiens) (UniProt P17948); details: at 0.1 µM
# [5] = target: Vascular endothelial growth factor receptor 1 (Homo sapiens) (UniProt P17948); details: at 1 µM
# [6] = target: Receptor-type tyrosine-protein kinase FLT3 (Homo sapiens) (UniProt P36888); details: at 0.1 µM
# [7] = target: Receptor-type tyrosine-protein kinase FLT3 (Homo sapiens) (UniProt P36888); details: at 1 µM
# [8] = tested on: T1, Receptor-type tyrosine-protein kinase FLT3 (Homo sapiens), P36888 [D835Y]; details: at 0.1 µM
# T1 sequence (whole entry): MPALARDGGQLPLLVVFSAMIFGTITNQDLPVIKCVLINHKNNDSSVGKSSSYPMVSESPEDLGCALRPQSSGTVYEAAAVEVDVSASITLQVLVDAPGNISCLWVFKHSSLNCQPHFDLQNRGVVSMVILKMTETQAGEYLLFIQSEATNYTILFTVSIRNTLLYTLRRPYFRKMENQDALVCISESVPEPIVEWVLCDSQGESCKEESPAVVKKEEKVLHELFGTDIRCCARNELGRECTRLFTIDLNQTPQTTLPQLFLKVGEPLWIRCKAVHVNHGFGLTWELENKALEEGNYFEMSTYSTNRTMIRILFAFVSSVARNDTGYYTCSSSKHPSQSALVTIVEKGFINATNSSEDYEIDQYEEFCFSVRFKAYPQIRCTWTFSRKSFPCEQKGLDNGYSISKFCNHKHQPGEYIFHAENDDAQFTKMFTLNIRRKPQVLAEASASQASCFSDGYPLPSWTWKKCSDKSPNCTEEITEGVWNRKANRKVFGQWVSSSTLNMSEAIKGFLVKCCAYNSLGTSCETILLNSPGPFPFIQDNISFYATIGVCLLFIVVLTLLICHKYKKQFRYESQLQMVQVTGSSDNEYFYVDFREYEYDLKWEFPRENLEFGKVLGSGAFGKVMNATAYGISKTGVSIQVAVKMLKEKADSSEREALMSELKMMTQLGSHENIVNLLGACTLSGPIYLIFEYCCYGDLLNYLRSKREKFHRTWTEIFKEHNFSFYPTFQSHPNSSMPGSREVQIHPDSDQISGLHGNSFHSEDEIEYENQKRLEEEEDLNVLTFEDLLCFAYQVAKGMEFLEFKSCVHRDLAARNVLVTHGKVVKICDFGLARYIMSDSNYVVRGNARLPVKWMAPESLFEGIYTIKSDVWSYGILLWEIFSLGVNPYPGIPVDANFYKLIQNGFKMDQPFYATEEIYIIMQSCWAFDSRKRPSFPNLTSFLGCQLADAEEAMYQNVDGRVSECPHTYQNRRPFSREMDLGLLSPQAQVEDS
# [9] = target: Non-receptor tyrosine-protein kinase TYK2 (Homo sapiens) (UniProt P29597); details: at 1 µM;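 also: values are mean percent inhibition of TYK2 kinase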
# [10] = target: T2, Tyrosine-protein kinase receptor TYRO3 (Homo sapiens) (UniProt Q06418); details: at 0.1 µM
# T2 sequence (whole entry): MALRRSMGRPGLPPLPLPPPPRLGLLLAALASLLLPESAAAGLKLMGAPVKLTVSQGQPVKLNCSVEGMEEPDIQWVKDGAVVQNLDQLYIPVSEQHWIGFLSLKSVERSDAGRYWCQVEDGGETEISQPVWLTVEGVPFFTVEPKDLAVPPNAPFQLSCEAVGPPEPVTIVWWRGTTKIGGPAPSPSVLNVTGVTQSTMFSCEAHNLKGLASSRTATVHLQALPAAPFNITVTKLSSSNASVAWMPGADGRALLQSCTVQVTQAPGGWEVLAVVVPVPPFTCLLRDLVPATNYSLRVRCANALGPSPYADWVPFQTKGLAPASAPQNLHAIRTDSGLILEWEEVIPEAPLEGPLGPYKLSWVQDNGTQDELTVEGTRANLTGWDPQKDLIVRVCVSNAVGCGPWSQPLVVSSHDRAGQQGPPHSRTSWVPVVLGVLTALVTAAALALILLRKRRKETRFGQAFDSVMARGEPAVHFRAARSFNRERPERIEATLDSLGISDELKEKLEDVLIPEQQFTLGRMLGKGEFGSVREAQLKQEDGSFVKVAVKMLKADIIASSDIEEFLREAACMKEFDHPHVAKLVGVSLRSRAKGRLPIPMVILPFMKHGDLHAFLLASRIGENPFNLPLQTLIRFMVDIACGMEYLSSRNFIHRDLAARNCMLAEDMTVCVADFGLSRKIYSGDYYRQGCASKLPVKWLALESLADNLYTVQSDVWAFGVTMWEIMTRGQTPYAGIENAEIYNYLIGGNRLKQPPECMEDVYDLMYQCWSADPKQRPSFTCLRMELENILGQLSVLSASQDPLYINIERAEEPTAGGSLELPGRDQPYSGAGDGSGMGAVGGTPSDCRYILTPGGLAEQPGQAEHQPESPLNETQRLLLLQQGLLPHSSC
# [11] = target: T2, Tyrosine-protein kinase receptor TYRO3 (Homo sapiens); details: at 1 µM
# [12] = target: Tyrosine-protein kinase Yes (Homo sapiens) (UniProt P07947); details: at 0.1 µM
# [13] = target: Tyrosine-protein kinase Yes (Homo sapiens) (UniProt P07947); details: at 1 µM
# [14] = target: T3, Tyrosine-protein kinase ZAP-70 (Homo sapiens) (UniProt P43403); details: at 0.1 µM
# T3 sequence (whole entry): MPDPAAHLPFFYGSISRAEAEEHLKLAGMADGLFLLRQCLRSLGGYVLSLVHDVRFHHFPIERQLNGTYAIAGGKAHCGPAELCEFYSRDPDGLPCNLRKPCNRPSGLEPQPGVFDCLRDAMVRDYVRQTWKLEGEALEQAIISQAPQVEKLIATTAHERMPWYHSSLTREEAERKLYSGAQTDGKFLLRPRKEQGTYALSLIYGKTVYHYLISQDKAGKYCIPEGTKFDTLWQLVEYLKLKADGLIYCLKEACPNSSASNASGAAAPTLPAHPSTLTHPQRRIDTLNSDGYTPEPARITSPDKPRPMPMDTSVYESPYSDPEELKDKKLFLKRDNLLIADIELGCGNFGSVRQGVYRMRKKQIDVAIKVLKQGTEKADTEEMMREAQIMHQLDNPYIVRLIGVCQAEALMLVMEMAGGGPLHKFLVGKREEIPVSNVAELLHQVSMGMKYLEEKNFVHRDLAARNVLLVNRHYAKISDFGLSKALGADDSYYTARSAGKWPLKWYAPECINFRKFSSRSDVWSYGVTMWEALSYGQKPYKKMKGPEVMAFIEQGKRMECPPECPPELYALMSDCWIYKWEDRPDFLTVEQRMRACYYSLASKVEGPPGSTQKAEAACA
# [15] = target: T3, Tyrosine-protein kinase ZAP-70 (Homo sapiens); details: at 1 µM
# [16] = target: Serine/threonine-protein kinase B-raf (Homo sapiens) (UniProt P15056); details: at 0.1 µM
# [17] = target: Serine/threonine-protein kinase B-raf (Homo sapiens) (UniProt P15056); details: at 1 µM
# [18] = tested on: Serine/threonine-protein kinase B-raf (Homo sapiens), P15056 [V600E]; details: at 0.1 µM
# [19] = tested on: Serine/threonine-protein kinase B-raf (Homo sapiens), P15056 [V600E]; details: at 1 µM
# [20] = target: RAF proto-oncogene serine/threonine-protein kinase (Homo sapiens) (UniProt P04049); details: at 0.1 µM;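 also: values are mean CRAF kinase inhibition from profiling of the GSK Published Kinase Inhibitor Set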
# RAF proto-oncogene serine/threonine-protein kinase (Homo sapiens), sequence (P04049 whole entry): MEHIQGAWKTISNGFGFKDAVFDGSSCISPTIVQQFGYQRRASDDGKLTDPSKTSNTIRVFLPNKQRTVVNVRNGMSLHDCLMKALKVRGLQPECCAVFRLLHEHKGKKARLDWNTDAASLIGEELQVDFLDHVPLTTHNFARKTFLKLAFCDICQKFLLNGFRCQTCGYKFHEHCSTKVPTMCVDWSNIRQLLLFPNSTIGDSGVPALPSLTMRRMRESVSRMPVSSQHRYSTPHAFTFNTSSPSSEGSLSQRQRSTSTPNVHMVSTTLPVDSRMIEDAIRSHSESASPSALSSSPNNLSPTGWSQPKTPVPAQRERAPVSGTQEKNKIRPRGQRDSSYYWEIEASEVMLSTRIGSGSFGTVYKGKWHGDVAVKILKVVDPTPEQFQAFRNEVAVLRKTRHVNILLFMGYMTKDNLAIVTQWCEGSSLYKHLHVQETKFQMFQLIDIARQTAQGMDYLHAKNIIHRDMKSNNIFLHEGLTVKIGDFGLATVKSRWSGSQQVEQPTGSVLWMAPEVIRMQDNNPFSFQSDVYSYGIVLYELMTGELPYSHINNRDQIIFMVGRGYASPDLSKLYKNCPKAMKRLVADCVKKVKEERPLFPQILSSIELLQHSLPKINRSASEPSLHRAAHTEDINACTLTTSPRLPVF
# Tyrosine-protein kinase Yes (Homo sapiens), sequence (P07947 2-543 limits assumed): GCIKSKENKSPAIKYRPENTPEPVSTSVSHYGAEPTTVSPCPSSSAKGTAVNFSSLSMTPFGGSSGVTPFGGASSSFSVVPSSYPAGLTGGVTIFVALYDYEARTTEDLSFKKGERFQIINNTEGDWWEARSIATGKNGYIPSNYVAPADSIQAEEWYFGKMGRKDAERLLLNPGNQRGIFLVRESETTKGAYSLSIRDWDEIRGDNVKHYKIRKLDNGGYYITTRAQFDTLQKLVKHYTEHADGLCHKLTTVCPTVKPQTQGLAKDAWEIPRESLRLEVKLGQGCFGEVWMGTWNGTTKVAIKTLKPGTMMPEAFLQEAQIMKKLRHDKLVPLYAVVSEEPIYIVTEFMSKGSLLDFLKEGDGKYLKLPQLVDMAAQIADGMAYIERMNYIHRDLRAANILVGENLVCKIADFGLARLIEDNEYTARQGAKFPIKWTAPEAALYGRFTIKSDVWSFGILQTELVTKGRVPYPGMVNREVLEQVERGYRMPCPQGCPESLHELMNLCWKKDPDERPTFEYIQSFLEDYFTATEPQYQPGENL
# Vascular endothelial growth factor receptor 1 (Homo sapiens), sequence (P17948 whole entry): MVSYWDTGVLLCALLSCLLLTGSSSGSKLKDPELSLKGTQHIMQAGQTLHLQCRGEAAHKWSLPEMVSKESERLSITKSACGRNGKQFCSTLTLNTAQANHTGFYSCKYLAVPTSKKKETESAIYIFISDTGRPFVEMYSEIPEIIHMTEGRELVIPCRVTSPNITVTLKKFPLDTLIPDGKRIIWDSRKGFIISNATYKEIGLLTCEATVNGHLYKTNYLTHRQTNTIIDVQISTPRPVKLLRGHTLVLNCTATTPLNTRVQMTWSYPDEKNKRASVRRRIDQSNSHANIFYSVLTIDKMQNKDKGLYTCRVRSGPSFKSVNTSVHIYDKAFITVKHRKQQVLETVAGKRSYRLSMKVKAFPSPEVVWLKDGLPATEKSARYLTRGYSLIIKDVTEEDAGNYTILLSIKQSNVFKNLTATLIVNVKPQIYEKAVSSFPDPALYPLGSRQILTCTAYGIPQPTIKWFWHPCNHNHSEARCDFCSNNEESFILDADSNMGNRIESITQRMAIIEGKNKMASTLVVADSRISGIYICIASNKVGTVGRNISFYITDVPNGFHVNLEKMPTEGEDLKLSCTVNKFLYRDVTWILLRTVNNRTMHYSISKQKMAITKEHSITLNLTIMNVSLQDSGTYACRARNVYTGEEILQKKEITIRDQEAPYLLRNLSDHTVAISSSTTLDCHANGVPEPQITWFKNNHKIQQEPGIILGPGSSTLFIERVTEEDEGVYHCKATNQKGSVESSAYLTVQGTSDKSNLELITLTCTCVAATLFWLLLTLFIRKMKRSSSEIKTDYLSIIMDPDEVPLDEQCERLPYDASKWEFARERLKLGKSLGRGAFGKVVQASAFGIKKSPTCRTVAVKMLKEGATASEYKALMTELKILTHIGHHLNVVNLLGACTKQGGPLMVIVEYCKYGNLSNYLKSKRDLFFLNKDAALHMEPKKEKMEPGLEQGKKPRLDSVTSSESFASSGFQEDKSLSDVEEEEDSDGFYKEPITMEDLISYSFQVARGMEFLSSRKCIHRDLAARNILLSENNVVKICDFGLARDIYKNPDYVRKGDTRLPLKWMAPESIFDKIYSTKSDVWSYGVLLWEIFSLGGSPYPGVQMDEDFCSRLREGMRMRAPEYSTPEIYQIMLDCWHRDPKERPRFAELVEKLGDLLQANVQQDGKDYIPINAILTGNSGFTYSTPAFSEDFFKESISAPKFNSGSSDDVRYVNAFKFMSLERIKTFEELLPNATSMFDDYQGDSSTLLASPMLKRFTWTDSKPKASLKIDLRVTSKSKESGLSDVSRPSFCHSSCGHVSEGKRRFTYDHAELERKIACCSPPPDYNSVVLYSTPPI
# Serine/threonine-protein kinase B-raf (Homo sapiens), P15056 [V600E], sequence (P15056 whole entry V600E): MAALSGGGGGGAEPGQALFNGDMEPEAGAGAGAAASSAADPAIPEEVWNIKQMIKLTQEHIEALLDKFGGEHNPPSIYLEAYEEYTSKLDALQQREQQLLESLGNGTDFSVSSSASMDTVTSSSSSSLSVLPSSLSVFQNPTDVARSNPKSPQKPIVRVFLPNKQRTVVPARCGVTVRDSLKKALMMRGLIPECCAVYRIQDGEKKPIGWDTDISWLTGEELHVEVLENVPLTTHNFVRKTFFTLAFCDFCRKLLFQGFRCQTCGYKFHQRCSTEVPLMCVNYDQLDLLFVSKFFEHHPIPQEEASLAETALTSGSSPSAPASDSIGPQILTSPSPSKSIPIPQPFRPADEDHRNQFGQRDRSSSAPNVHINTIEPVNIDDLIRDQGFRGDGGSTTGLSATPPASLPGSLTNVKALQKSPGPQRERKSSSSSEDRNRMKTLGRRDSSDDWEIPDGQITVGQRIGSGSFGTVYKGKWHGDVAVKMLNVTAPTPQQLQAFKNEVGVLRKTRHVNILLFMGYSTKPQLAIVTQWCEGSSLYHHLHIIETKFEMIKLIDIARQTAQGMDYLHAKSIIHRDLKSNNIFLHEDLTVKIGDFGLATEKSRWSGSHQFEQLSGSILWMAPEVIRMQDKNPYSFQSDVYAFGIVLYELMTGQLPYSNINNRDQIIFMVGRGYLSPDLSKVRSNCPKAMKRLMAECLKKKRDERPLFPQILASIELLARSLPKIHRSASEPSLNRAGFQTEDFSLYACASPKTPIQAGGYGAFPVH
# Serine/threonine-protein kinase B-raf (Homo sapiens), sequence (P15056 whole entry): as the sequence (P15056 whole entry V600E) above, with E600V counted along it
# Non-receptor tyrosine-protein kinase TYK2 (Homo sapiens), sequence (P29597 whole entry): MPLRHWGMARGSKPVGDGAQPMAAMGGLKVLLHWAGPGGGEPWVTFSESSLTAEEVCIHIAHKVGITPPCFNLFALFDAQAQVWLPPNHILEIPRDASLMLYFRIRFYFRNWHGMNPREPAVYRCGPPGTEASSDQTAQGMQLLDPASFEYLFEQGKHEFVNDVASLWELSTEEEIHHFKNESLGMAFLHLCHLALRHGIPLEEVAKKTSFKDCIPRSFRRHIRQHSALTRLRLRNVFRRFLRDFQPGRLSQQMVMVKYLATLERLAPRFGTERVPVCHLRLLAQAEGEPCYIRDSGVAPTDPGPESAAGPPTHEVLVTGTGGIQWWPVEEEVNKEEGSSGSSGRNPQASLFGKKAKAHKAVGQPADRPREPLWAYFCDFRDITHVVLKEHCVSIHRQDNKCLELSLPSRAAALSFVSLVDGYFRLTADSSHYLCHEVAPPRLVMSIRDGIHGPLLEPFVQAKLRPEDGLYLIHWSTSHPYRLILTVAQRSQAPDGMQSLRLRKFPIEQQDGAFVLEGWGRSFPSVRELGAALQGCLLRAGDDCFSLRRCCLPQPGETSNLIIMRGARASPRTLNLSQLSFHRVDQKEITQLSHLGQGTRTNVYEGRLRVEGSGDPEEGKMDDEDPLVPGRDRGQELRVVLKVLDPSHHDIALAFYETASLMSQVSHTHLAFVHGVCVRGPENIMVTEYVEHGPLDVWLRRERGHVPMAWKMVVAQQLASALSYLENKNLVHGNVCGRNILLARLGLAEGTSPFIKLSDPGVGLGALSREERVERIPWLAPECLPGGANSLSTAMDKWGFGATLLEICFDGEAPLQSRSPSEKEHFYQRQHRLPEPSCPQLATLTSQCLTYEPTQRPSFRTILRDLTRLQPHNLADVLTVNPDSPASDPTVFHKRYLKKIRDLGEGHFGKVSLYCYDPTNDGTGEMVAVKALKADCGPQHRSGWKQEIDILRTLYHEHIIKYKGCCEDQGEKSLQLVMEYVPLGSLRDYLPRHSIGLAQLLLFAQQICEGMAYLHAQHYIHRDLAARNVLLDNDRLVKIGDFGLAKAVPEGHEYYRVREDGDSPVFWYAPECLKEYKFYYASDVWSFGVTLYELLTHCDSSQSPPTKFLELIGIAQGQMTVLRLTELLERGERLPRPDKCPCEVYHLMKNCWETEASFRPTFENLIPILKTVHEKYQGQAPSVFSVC
# Tyrosine-protein kinase Fgr (Homo sapiens), sequence (P09769 2-529 limits assumed): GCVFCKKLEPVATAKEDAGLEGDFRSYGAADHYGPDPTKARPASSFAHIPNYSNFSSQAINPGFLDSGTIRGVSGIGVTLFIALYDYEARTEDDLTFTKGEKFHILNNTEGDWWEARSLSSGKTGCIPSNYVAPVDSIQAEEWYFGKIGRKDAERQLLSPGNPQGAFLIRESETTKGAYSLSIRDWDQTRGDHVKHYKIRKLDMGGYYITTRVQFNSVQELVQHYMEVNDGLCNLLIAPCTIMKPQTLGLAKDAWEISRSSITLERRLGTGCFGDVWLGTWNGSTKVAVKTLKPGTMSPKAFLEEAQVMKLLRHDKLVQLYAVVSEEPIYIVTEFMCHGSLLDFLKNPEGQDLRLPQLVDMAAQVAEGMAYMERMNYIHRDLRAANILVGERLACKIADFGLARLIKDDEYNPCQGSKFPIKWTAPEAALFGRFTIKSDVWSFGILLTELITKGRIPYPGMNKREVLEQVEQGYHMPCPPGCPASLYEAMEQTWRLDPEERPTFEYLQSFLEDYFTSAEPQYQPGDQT
SMILES,inhibition [1] [%],inhibition [2] [%],inhibition [3] [%],inhibition [4] [%],inhibition [5] [%],inhibition [6] [%],inhibition [7] [%],inhibition [8] [%],inhibition [9] [%],inhibition [10] [%],inhibition [11] [%],inhibition [12] [%],inhibition [13] [%],inhibition [14] [%],inhibition [15] [%],inhibition [16] [%],inhibition [17] [%],inhibition [18] [%],inhibition [19] [%],inhibition [20] [%]
CN1CCC(n2cnc(-c3ccc(F)cc3)c2-c2ccnc(N)n2)CC1,4.3,4.22,8.36,-0.81,2.41,-0.36,1.76,-8.15,-0.01,1.97,7.48,2.09,13.4,1.2,2.81,1.83,5.24,1.74,5.35,-0.57
Fc1ccc(-c2cc(-c3c[nH]nc3-c3ccccn3)ccn2)cc1,-0.52,5.85,3.11,1.1,1.96,2.44,2.5,-6.21,-4.52,3.67,5.06,5.64,9.04,2.71,2.35,6.7,8.05,9.04,6.61,0.68
CCNC(=O)O[C@H]1CN[C@H](C#Cc2cc3ncnc(Nc4ccc(OCc5cccc(F)c5)c(Cl)c4)c3s2)C1,-0.06,1.28,1.88,2.51,1.26,2.06,2.34,3.08,-3.06,2.91,1.4,1.68,-0.6,-3.39,-3.28,4.28,4.49,2.44,2.23,-0.64
O=S(=O)(CCNCc1ccc(-c2ccc3ncnc(Nc4ccc(OCc5cccc(F)c5)c(Cl)c4)c3c2)o1)c1ccccc1,1.88,2.78,5.07,2.06,4.7,5.79,4.97,-2.76,-2.79,1.84,3,3.79,7.66,2.6,1.7,8.76,8.78,6.36,6.18,1.16
CCN(CC)S(=O)(=O)c1ccc(OC)c(Nc2ncc(-c3ccccc3)o2)c1,3.57,10.4,38.8,7.45,30.6,10.2,53.4,17.9,0.12,8.1,45.8,24.2,58.6,2.08,-0.02,0.42,0.29,-0.35,0.01,0.35
N#Cc1c(NC(=O)CN2CCOCC2)sc2c1CCCC2,2.81,2.52,4.31,0.23,4.24,1.8,4.78,0.3,-0.83,2.15,3.91,3.9,3.95,1.13,-1.02,5.62,6.96,5.95,4.84,4.41
COc1cc(N2CCN(C(C)C)CC2)ccc1Nc1nc(Nc2ccc(F)cc2C(N)=O)c2cc[nH]c2n1,7.42,0.9,5.03,-0.84,0.61,2.47,8.56,2.42,-2.61,0.64,2.95,0.75,7.33,6.3,23.5,2.3,16.1,1.62,13.7,0.33
CS(=O)(=O)CCNCc1ccc(-c2ccc3ncnc(Nc4ccc(OCc5ccccc5)c(C(F)(F)F)c4)c3c2)o1,2.14,1.98,4.93,1.28,0.39,3.55,2.04,-8.47,-3.76,5.89,6.25,2.85,7.92,0.47,2.41,5.9,4.19,3.97,3,1.81
CC(C)(CO)CNC(=O)c1ccc2c(c1)/C(=N/Nc1ccc(S(N)(=O)=O)cc1)C(=O)N2,-0.62,3.82,22.2,-1.72,11.1,0.08,6.23,1.72,4.08,-0.65,5.36,1.79,16.9,-3.15,0.33,5.62,43.5,7.49,44.1,-0.32
CCn1c(-c2nonc2N)nc2ccccc21,-0.03,2.86,4.31,2.69,0.59,0.25,0.31,3.23,-0.21,1.05,0.63,-0.03,-1.08,1,-0.17,3.74,4.94,3.64,4.52,2.9
COC(=O)Nc1nc2ccc(Oc3ccc(NC(=O)Nc4cccc(Cl)c4)cc3)cc2[nH]1,-0.03,2.28,4.23,28.6,56.8,21.1,57.2,-4.92,-0.96,3.45,11,0.67,2.42,0.78,2.42,6.07,17.1,6.79,15.1,-4.01
Nc1nc(-c2cccc(Cl)c2)c(-c2ccc3ncccc3n2)s1,2.06,4.53,4.6,0.88,3.45,2.09,2,-4.43,-0.72,3.62,5.98,4.06,18.4,4.31,3.94,7.17,9.65,7.28,8.63,-1.17
COC(=O)Nc1nc2ccc(S(=O)(=O)c3ccc(NC(=O)Nc4cc(C(F)(F)F)ccc4F)cc3)cc2[nH]1,0.83,0.25,6.79,0.68,-0.67,-0.31,3.96,-2.76,0.09,0.25,2.45,1.97,-2.4,2.44,3.21,3.07,3.12,3.61,4.39,-1.21
N#Cc1c(NC(=O)c2ccc(F)cc2)sc2c1CCCC2,1.31,2.11,1.83,0.3,1.63,-2.18,0.66,-4.75,-1.49,0.28,2.87,0.59,4.07,1.26,2.47,1.72,3.03,1.04,2.86,-3.13
O=C(O[C@H]1CN[C@H](C#Cc2cc3ncnc(Nc4ccc(Cc5ccccc5)cc4)c3s2)C1)N1CCOCC1,0.95,5.25,20.8,-0.12,2.35,-1.61,0.34,5.18,-3.27,0.99,0.43,7.04,38.8,-0.2,2.04,3.95,4.23,3.02,3.28,-1.64
CNC(=O)c1cc(-c2ccc(F)cc2)cc(-c2ccc(S(=O)(=O)N3CCCC3)cc2)c1N,0.22,0.33,2.93,2.17,-0.47,3.03,1.85,-1.38,-1.28,1.59,1.73,2.18,3.44,-0.4,-0.59,3.72,3.4,3.04,3.6,0.46
